Hit rate of the full screen: of about 85,000 compounds, about 35 (0.04%) were called active.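 Rule for the calls: active = viability drop by adding the cancer drug above about 55%, with treated viability meeting a 40% cutoff (limit read from the data); inactive = the rest, inconclusive results apart.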 Shown is part of a subset that was picked to be rich in actives.
Assay: reversal of MRP1-mediated doxorubicin resistance, primary screen, H69AR cells, doxorubicin co-treatment (AID 602);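 for differential viability (reversal): larger differential means the compound sensitizes cells more to doxorubicin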
Settings: CellTiter-Glo, 72 h, at 10 µM; for differential viability (reversal): stronger effect = higher value
[1] = H69AR cells + 2 uM doxorubicin, measured here: viability with 2 uM doxorubicin, stronger effect = lower value
[2] = H69AR cells, measured here: cytotoxicity without doxorubicin

Compound	differential viability (reversal) (H69AR cells + 2 uM doxorubicin)	viability [1]	viability [2]
CCCC(=O)C1CCN(Cc2ccccc2)CC1	1.73% (inactive)	91.3%	93%
CS(=O)(=O)N(Cc1ccc(Cl)cc1)c1ccc(C(=O)NCCSCc2ccco2)cc1	-17.6% (inactive)	111%	93.7%
COc1ccc(Nc2nc(=O)[nH]nc2C)cc1	-5.85% (inactive)	101%	95.5%
Cc1ccc(-n2c(=O)c(C#N)cc3c(=O)n4ccccc4nc32)cc1C	-12.1% (inactive)	87.2%	75.1%
COC(=O)C1=C(Nc2ccc(C)cc2)C=C(C)C(C(=O)OC)C1c1ccc(F)cc1 (configuration not stated)	-31.5% (inactive)	43.6%	12.1%
COC(=O)c1ccc(Sc2ccc(F)cc2)c(N)c1	11.2% (inactive)	97.4%	109%
CCOC(=O)C(C)Sc1nc2ccccc2c(=O)n1CC1CCCCC1 (configuration not stated)	7.81% (inactive)	74.6%	82.4%
O=C(CSc1nnc(-c2cccnc2)n1CCc1ccccc1)NCc1ccccc1	20.9% (inactive)	68.7%	89.6%
CCNc1nc(NC(C)C)nc(OCCOC(=O)c2ccccc2)n1	-9.76% (inactive)	93.2%	83.5%
CCC(=O)NC(Nc1cc(C)ccn1)(C(F)(F)F)C(F)(F)F	7.06% (inactive)	92%	99%
CCCc1nc(NCc2ccc3c(c2)OCO3)c2nnn(Cc3ccccc3Cl)c2n1	1.6% (inactive)	23%	24.6%
CCOC(=O)CSc1nc2ccc(C)cc2[nH]1	2.1% (inactive)	87.3%	89.4%
CSc1ccccc1NC(=O)c1cc(C2CC2)on1	-6.53% (inactive)	97.2%	90.7%
Cc1cc2nnc(SCC(=O)N3CCN(c4ccccc4)CC3)n2c(N)n1	-1.47% (inactive)	65.8%	64.4%
COc1ccc(N2CCN(C(=O)CCc3nc(-c4ccc(C)cc4)no3)CC2)cc1	16.8% (inactive)	81.6%	98.4%
O=C(COC(=O)c1n[nH]c2ccccc12)NCc1ccccc1	1.28% (inactive)	95.4%	96.7%
Cc1ccc(SCCC(=O)OCC(=O)Nc2ncc(Cl)cc2Cl)cc1	6.94% (inactive)	72.7%	79.6%
CC(C)C(=O)NC(NC(=S)NC1CCS(=O)(=O)C1)C(Cl)(Cl)Cl (configuration not stated)	6.22% (inactive)	95.7%	102%
O=C(NCc1ccco1)C1(c2ccc(Cl)cc2)CCCC1	-5.04% (inactive)	102%	96.8%
CCn1c(-c2ccoc2C)n[nH]c1=S	3.26% (inactive)	86.2%	89.5%
CCOC(=O)/C(C#N)=C\c1c(C)cc(C)c(COC(C)=O)c1C	5.79% (inactive)	89.3%	95.1%
Cc1ccc(NC(=O)Nc2ccc3oc(C)nc3c2)cc1	-17% (inactive)	91.5%	74.5%
Cc1cc2nc(C)n(CCCNC(=O)Nc3ccccc3)c2cc1C	7.8% (inactive)	83.9%	91.7%
C=CCc1ccc(OCCOc2cccc(/C=N/n3cnnc3)c2)c(OC)c1	9.09% (inactive)	71.3%	80.3%
CC(=O)NC1(c2cccc(F)c2)CCN(CC(=O)NC(C)C)CC1	-7.86% (inactive)	90.6%	82.8%

Compound	differential viability (reversal) (H69AR cells + 2 uM doxorubicin)	viability [1]	viability [2]
Cc1ccc(C(=O)N/N=C/c2sc(=O)n(Cc3cccc(C(=O)O)c3)c2Cl)cc1	-5.62% (inactive)	92.7%	87.1%
COc1c(F)c(F)c(C(=O)O)c(Nc2ccccc2C)c1F	3.75% (inactive)	94.8%	98.5%
COc1ccc(-c2nnc(SCC(=O)c3ccc4c(c3)OCCO4)o2)cc1	2.52% (inactive)	99.1%	102%
CCOC(=O)N1CCC(Nc2c(NCCCN3CCN(CC)CC3)c(=O)c2=O)CC1	2.1% (inactive)	109%	112%
COc1ccc(/C(N)=N/OC(=O)Oc2ccccc2)cc1	-10.6% (inactive)	93.2%	82.6%
COc1cccc(OC)c1C(=O)Nc1ccc(N2CCCCC2)cc1	15% (inactive)	90.1%	105%
Cc1ccc(CN(N=Nc2nonc2N)c2nonc2N)c(C)c1	2.63% (inactive)	76.9%	79.6%
CC(C)(C)c1ccc(C(=O)NNC(=O)Cc2ccccc2)cc1	9.15% (inactive)	85.9%	95%
Cc1cccc(NC(=O)C2CC(=O)OC23CCCC3)c1 (configuration not stated)	6.22% (inactive)	95.5%	102%
CCOc1ccc(Nc2nc(Cc3nnc(SCC(=O)c4ccc(C)cc4)o3)cs2)cc1	-4.34% (inactive)	92.9%	88.6%
O=C(Nc1ccc(F)c(Cl)c1)C1CCN(S(=O)(=O)c2cccnc2)CC1	1.44% (inactive)	70.3%	71.8%
CCN(CC)CCNC(=O)CCCCCn1c(=O)[nH]c2cc(C(=O)OC)ccc2c1=O	10.3% (inactive)	91.6%	102%
COc1ccc(-n2c(C)csc2=S)cc1	-2.75% (inactive)	89.3%	86.6%
Nc1nc(C23CC4CC(CC(C4)C2)C3)cs1	-3.46% (inactive)	96.8%	93.3%
CCc1c(C)sc(NC(=O)c2cccs2)c1C(N)=O	4.09% (inactive)	95.6%	99.7%
O=C(/C=C/NNC(=O)c1cccc(Br)c1)c1ccccc1	-16.9% (inactive)	78.5%	61.5%
O=C(CCS(=O)(=O)c1cccc2nsnc12)N1CCN(c2ccccc2F)CC1	10.9% (inactive)	80%	91%
CCOc1ccc(N=Cc2c(O)n(-c3cccc(C)n3)c(=O)c3ccccc23)cc1	10.8% (inactive)	80.7%	91.4%
CCOC(=O)C1C(=O)NCC1c1ccccc1 (configuration not stated)	1.49% (inactive)	98.4%	99.9%
Cc1cc(C)c(NC(=O)CN2CCOCCOCCOCCOCC2)c(C)c1	8.19% (inactive)	89%	97.2%
Cc1ccc(S(=O)(=O)Oc2ccc(/C=N/NC(=O)c3c(Cl)cnn3C)cc2)cc1	-3.21% (inactive)	82.4%	79.2%
CCOC(=O)c1c(N)sc(C(C)=O)c1C	11.1% (inactive)	81.7%	92.8%
COc1ccc(NC(=O)Nc2ccc3nc(C)c(C)nc3c2)cc1	5.42% (inactive)	85.3%	90.7%
COC(=O)CCSc1cc([N+](=O)[O-])cc2c1c(C1OCCS1)nn2-c1ccccc1 (configuration not stated)	-2.64% (inactive)	101%	98.2%
